Inconclusive results are not listed. Activity calls are given as the source filed them. Calls come from the whole dose curve; as a rule, active = well fitted curve in the direction sought with a large enough effect; inconclusive = small, poorly fitted or top-dose-only effect, or another doubt; inactive = no such curve, though single readings can be large; an effect the other way counts as inactive or inconclusive.
Experiments:
[1] = MultiTox-Fluor Cytotoxicity Assay - LYMP1-001 - Dead Cells (AID 946);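 note: cells exposed to compound for 16 h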
How it was run: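 Seed 2500 LYMP1-001 cells/well, incubate 5 hr at 37 C; add compound, 16 hr at 37 C; add MultiTox-Fluor reagent, 60 min RT; read dead-cell fluorescence Ex/Em=485/520. Normalize to DMSO and 15 uM tetraoctylammonium bromide.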

[2] = MultiTox-Fluor Cytotoxicity Assay - LYMP1-001 - Live Cells (AID 947)
[3] = Cell Viability - LYMP1-002 - Assay at 16 hr (AID 948)
How it was run: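 In this qHTS, lymphoblastoid LYMP1-002 cells (human) receive compounds for 16 hr at 37 C. Viability is taken from CellTiter-Glo ATP luminescence, and AC50 derives from standard Hill fits.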

[4] = MultiTox-Fluor Cytotoxicity Assay - LYMP1-002 - Dead Cells (AID 960);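 note: cells exposed to compound for 16 h at 37 °C; nearly all actives have a fitted effect of over 60% in size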
How it was run: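 Human lymphoblastoid LYMP1-002 cells, 2500/well, treated 16 h at 37 C; dead-cell protease cleavage of bis-AAF-R110 read by fluorescence (485/520); normalized to DMSO and 15 uM tetraoctylammonium bromide; AC50 from Hill fit.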

[5] = MultiTox-Fluor Cytotoxicity Assay - LYMP1-003 - Dead Cells (AID 961);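 note: cells exposed to compound for 16 h at 37 °C; nearly all actives have a fitted effect of over 70% in size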
How it was run: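 LYMP1-003 lymphoblastoid, 2500 cells/well, 5 hr settle then 16 hr cpd at 37 C; MultiTox-Fluor reagent 60 min RT; Ex/Em 485/520 dead-cell signal; norm. DMSO = 0%, 15 uM tetraoctylammonium bromide = 100%; Hill AC50.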

[6] = MultiTox-Fluor Cytotoxicity Assay - LYMP1-003 - Live Cells (AID 962);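 note: cells exposed to compound for 16 hours at 37 °C; cytotoxic hits lower the live-cell protease signal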
How it was run: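 LYMP1-003 lymphoblastoid cells, 2500/well in complete medium, treated 16 h at 37 C; live-cell protease cleavage of GF-AFC read by fluorescence (Ex/Em 405/510) after 60 min reagent; AC50 from Hill fits of concentration-response.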

[7] = Cell Viability - LYMP1-003 - Assay at 40 hr (AID 964); note: series mostly up to about 92 µM; nearly all actives have a fitted effect of over 60% in size
How it was run: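 LYMP1-003 human lymphoblastoid cells, 2500/well, preincubated 5 h at 37 C, then treated with compound for 40 h at 37 C. Intracellular ATP read by CellTiter-Glo luminescence after 30 min at room temperature; AC50 from Hill-equation fits.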

[8] = Cell Viability - LYMP2-003 (AID 965);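 note: cells exposed to compounds for 24 h before reading; nearly all actives have a fitted effect of over 50% in size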
How it was run: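 qHTS, human lymphoblastoid line, 2500 cells/well, complete medium. 24 h drug, 37 C. ATP-based luminescent readout; Hill-fit AC50.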

[9] = Cell Viability - LYMP2-004 (AID 966); note: nearly all actives have a fitted effect of over 65% in size
How it was run: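 Lymphoblastoid LYMP2-004 cells, 2500 per well, were preincubated for 5 hr and then treated with compound for 24 h at 37 C in complete medium. Viability was read as cellular ATP by CellTiter-Glo luminescence, and AC50 values were taken from Hill fits to concentration-response data.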

[10] = Cell Viability - LYMP2-005 (AID 967); note: series mostly up to about 92 µM
How it was run: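 Luciferase-based ATP quantitation served as the viability measure in human lymphoblastoid LYMP2-005 cells exposed to test compounds for 24 h at 37 C in complete culture medium. Potency (AC50) was obtained by fitting concentration-response curves with the Hill equation.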

[11] = Cell Viability - LYMP2-009 (AID 968); note: series mostly up to about 92 µM; nearly all actives have a fitted effect of over 55% in size
[12] = Cell Viability - LYMP2-011 (AID 969); note: nearly all actives have a fitted effect of over 60% in size
How it was run: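 2500 cells/well in complete medium, compound-treated 24 h at 37 C. Viability read as intracellular ATP by CellTiter-Glo luminescence after 30 min at room temperature. AC50 from Hill fits of qHTS concentration-response data.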

[13] = Cell Viability - LYMP2-013 (AID 970); note: series mostly up to about 92 µM; nearly all actives have a fitted effect of over 55% in size
How it was run: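 Human lymphoblastoid LYMP2-013 cells, 2500/well, treated 24 h at 37 C in complete medium; viability as intracellular ATP by CellTiter-Glo luminescence after 30 min. AC50 from Hill fits of qHTS concentration-response.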

[14] = Cell Viability - LYMP2-015 (AID 971); note: nearly all actives have a fitted effect of over 55% in size
How it was run: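 LYMP2-015 human lymphoblastoid cells (2500/well) in complete medium, compound-treated 24 h at 37 C; viability read as cellular ATP by CellTiter-Glo luminescence after 30 min at room temperature. AC50 from Hill-equation fits of qHTS concentration-response data.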

[15] = Cell Viability - LYMP2-019 (AID 973); note: nearly all actives have a fitted effect of over 55% in size
How it was run: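 Human lymphoblastoid LYMP2-019 cells (2500/well) preincubated 5 h at 37 C, then treated 24 h at 37 C in complete medium. Viability by CellTiter-Glo ATP luminescence after 30 min at room temperature; AC50 from Hill fits.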

[16] = Cell Viability - LYMP2-023 (AID 975)
How it was run: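 LYMP2-023 human lymphoblastoid cells, 2500/well, preincubated 5 hr at 37 C, then compound-treated 24 hr at 37 C in complete medium. CellTiter-Glo luminescence (ATP) after 30 min at room temperature; AC50 from Hill-equation fits; tetraoctylammonium bromide positive control.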

[17] = Cell Viability - LYMP2-021 (AID 974)
How it was run: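 Human lymphoblastoid LYMP2-021 cells, 2500/well in complete medium, treated 24 hours at 37 C. Intracellular ATP by CellTiter-Glo luminescence (30 min, RT); AC50 from Hill fits of concentration-response.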

[18] = MultiTox-Fluor Cytotoxicity Assay - LYMP1-002 - Live Cells (AID 955);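 note: cells exposed to compound for 16 hours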
How it was run: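 Human lymphoblastoid LYMP1-002 cells, 2500/well, treated 16 h at 37 C in complete medium. Live-cell protease activity via GF-AFC fluorescence (Ex/Em 405/510) after 60 min reagent incubation; AC50 from Hill fits.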

[19] = Cell Viability - LYMP1-003 - Assay at 24 hr (AID 963)
How it was run: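 Human lymphoblastoid LYMP1-003 cells, 2500/well, treated 24 h at 37 C in complete medium. Viability read as intracellular ATP by CellTiter-Glo luminescence after 30 min at room temperature; AC50 from Hill-equation fits of qHTS concentration-response.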

[20] = Cell Viability - LYMP2-017 (AID 972)
How it was run: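 LYMP2-017 human lymphoblastoid cells (2500/well) settled 5 hr at 37 C, then exposed to compound 24 hr at 37 C in complete medium. Viability taken as intracellular ATP by CellTiter-Glo luminescence after 30 min at RT; AC50 from Hill fits.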

Measured: Potency

Nc1cc([N+](=O)[O-])ccc1C(=O)O
not listed: [17] | [18] | [19] | [20]
inactive: all other assays above

CC(C)(C)OCC1CO1 (centres undefined)
not listed: [18] | [19] | [20]
inactive: all other assays above

CC(C)(c1cc(Br)c(OCC(Br)CBr)c(Br)c1)c1cc(Br)c(OCC(Br)CBr)c(Br)c1 (centres undefined)
not listed: [3] | [17]
inactive: all other assays above

CCC(C)(C)C(=O)O
not listed: [11] | [18]
inactive: all other assays above

O=C(O)CNC(=O)c1ccc(CO)o1
not listed: [3]
inactive: all other assays above

FC(F)(F)c1cccc(Cl)c1
not listed: [3]
inactive: all other assays above

Cc1ccccc1C(=O)O
not listed: [3] | [17] | [20]
inactive: all other assays above

Cc1ccc(C)cc1
not listed: [9] | [18]
inactive: all other assays above

Cc1ccc(N(C)C)cc1
not listed: [3] | [19]
inactive: all other assays above

C=C(C)OC(C)=O
not listed: [3] | [17]
inactive: all other assays above

C[C@@H]1CC2(OC[C@]3(C)O[C@H]23)O[C@H]2C[C@@]3(C)[C@@H]4CC[C@H]5C(C)(C)C(O[C@@H]6OC[C@@H](O)[C@H](O)[C@H]6O)CC[C@@]56C[C@@]46CC[C@]3(C)[C@@H]12 (some centres undefined)
not listed: [17] | [18]
inactive: all other assays above

CCC(O)C(C)(C)C (centres undefined)
not listed: [3]
inactive: all other assays above

Cc1c(N)cccc1N
not listed: [3]
inactive: all other assays above

— PubChem BioAssay (NCATS)
